# Mcl1-Bid inh = Mcl-1/Bid interaction inhibition | Q07820 | TR-FRET Mcl-1/Bid-Dy647 peptide binding, 1536-well | inhibition, % at 21.7 µM | actives 0.97% (n = 220,000);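 active means compounds that cut the binding signal by more than half at the single screening dose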;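 further: His-tagged Mcl-1 with europium anti-His antibody binding Bid BH3 peptide; 0% = Mcl-1 plus peptide wells and 100% = peptide-only wells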
# Target sequence (Q07820 whole entry, looked up): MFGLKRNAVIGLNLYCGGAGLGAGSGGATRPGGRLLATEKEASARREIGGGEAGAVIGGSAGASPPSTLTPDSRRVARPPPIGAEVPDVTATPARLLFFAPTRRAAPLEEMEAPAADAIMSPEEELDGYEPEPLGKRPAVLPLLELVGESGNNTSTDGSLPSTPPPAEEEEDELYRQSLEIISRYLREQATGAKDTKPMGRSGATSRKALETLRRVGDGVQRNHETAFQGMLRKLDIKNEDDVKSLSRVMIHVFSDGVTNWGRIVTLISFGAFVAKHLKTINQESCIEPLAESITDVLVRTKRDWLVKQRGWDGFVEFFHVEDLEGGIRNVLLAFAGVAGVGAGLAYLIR
# TNF death inh = blocks TNF-alpha induced death of Jurkat FADD-/- cells. actives 0.068% (n = 220,000). activation (protection from cell death), % at 10 µM. AID 463075. Jurkat FADD-/- TNF necroptosis rescue, ATP luminescence, 24 h; 0 = TNF only, 100 = no-TNF cells;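 active means activation, meaning protection from cell death, of at least 50% relative to plate controls; inactive means activation below 50%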;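 further: necroptosis triggered by 40 ng/mL TNF-alpha added together with compound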
# Mcl1-Noxa inh = Mcl-1/Noxa interaction inhibition. Q07820. inhibition, % at 21.7 µM. TR-FRET Mcl-1/Noxa peptide binding, 2 h. actives 1.5% (n = 220,000);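 active means compounds that cut the protein-peptide binding signal by more than 50% relative to plate controls in a single-dose test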;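 further: His-tagged Mcl-1 with rhodamine Noxa BH3 peptide and terbium anti-His antibody; 0% = Mcl-1 plus Noxa peptide wells and 100% = peptide-only wells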
# MCL1 BIM primary = inhibitors of human MCL1 binding to BIM-BH3 peptide | Q07820 | GST-MCL1 / FITC-Bim-BH3 fluorescence polarization | inhibition, % at 10.9 µM | actives 0.68% (n = 320,000) | AID 2057;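 active means inhibition above the mean inhibition of all tested compounds plus 3 SD, set per campaign, cut at about 40% in these data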;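 further: 0% = DMSO wells and 100% = unlabeled Bim-BH3 peptide control; higher means more loss of mP so more displacement of Bim peptide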
# zVAD death inh = L929 zVAD cell death inhibition; L929 zVAD necroptosis rescue, ATP luminescence, 24 h; with zVAD 60 µM; actives 0.38% (n = 220,000); viability rescue, % at 10 µM;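 active means activation, scaled between plate controls, above about 75%, limit read from the data; inactive means activation under that limit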;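 further: 0% = zVAD with DMSO and 100% = DMSO alone without zVAD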
# Bim-Mcl-1 = human Bim-Mcl-1 interaction inhibition. Bead-based flow cytometry, Bim peptide-Mcl-1 binding. inhibition, % at 10 µM. actives 0.1% (n = 190,000); in the data active means inhibition above about 40%;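 further: 0% = no compound tracer wells and 100% = peptide blocker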
# zVAD death conf = confirmed blocker of zVAD induced death in L929 cells; AID 463117; L929 zVAD-induced necroptosis rescue, ATP luminescence, 24 h; shares compounds with zVAD death inh; actives 16% (n = 760); activation (protection from necroptosis), % at 10 µM;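 active means mean protection from necroptosis of at least 50% over duplicate tests; inactive means mean protection below 50%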;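 further: 0% = cells with zVAD alone and 100% = vehicle cells without zVAD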
# * hit, by the source's call; · = no result given. Compounds with a hit are over-represented: about 2.4% of the library has one in this group of screens.
SMILES,Mcl1-Bid inh,TNF death inh,Mcl1-Noxa inh,MCL1 BIM primary,zVAD death inh,Bim-Mcl-1,zVAD death conf
Cn1nnnc1SCC1=C(C(=O)O)N2C(=O)C(NC(=O)C3CC3c3ccccc3)C2SC1 (stereo not given),-56,-1,26,18,0,3,·
Cc1ccc(C(=O)Nc2cccc(C(F)(F)F)c2)cc1Nc1ncnc2nc[nH]c12,-12,-4,2,15,82*,·,72*
Cc1ccc(NC(=O)c2cc(-c3ccco3)nc3ccccc23)cc1S(=O)(=O)N1CCOCC1,-40,-2,66*,14,77*,1,10
COc1ccc(CCNC(=O)C/C(C)=N/NC(=O)C(c2ccccc2)c2ccccc2)cc1OC,-15,36,8,5,80*,·,10
CC(C)Cc1ccc(S(=O)(=O)N2CCN(c3ccccn3)CC2)cc1,·,·,·,3,·,·,·
c1ccc2c(c1)nc(N1CCOCC1)c1c3ccccc3[nH]c21,-23,1,19,4,82*,-3,4
Cc1ccccc1C(=O)Nc1cccc(-c2ccc3nncn3n2)c1,-5,0,4,-3,19,3,·
O=c1[nH]c2ccccc2c2ccccc12,-8,-1,-2,-7,79*,-1,2
COc1cccc(NC(=O)NC(C)C2CC3CCC2C3)c1 (stereo not given),-33,1,3,4,75*,-3,30
COc1ccc(/C=C2\C(=O)N(c3nc(-c4ccc(Br)cc4)cs3)N=C2c2ccccc2)cc1,·,-2,·,·,1,·,·
O=C(Nc1ccc(N2CCN(C(=O)c3ccco3)CC2)cc1)C(c1ccccc1)c1ccccc1,-44,2,3,3,76*,-3,21
COc1ccc(CCNC(=O)C2CCN(S(=O)(=O)c3ccc(C)cc3)CC2)cc1,·,·,·,-1,·,·,·
O=C(NCCc1cccc(C(F)(F)F)c1)C1CCC(=O)N(C2CC2)C1 (stereo not given),·,·,·,10,·,·,·
N#Cc1c(NC(=O)/C=C/C(=O)O)sc2c1CCN(Cc1ccccc1)C2,·,·,·,-72,·,·,·
Nc1nc(COc2ccccc2C=O)nc(Nc2ccccc2)n1,10,-8,4,1,2,·,·
COc1cc(NC(=O)c2cccnc2Sc2ccc(Cl)cc2)cc(OC)c1OC,-25,4,9,6,77*,-2,42
COC(=O)c1ccc(NC(=O)Nc2ccc(OC)cc2)cc1,-36,5,7,-5,83*,0,2
Oc1ccc(-c2[nH]ncc2-c2cnn(-c3ccccc3)c2)c(O)c1,-35,-3,21,4,79*,1,2
CCN(CC)CC(O)Cn1c(C)c(-c2ccccc2)c2cc([N+](=O)[O-])ccc21 (stereo not given),·,·,·,9,·,·,·
COc1ccc(C(=O)CSc2nnc(-c3ccco3)n2C)cc1,17,2,8,-13,0,0,·
Cc1sc(NC(=O)Nc2ccccc2)c(C(N)=O)c1C,-61,1,4,-2,77*,-3,1
NS(=O)(=O)c1ccc(N/C=C/C(=O)c2ccc(Br)cc2)cc1,-25,-1,-20,-2,76*,-8,16
O=c1[nH]c(C2CCCN(S(=O)(=O)c3ccc(F)cc3)C2)nc2c1nnn2Cc1ccc(F)cc1 (stereo not given),·,·,·,-2,·,·,·
CCN(CC)CCn1c2ccccc2c2cnc(N)c(C#N)c21,-3,-10,41,-5,75*,-1,70*
Cc1nc2c(ccc3nc(NC(=O)C4CC4)sc32)s1,-4,1,1,-3,80*,-1,18
SMILES,Mcl1-Bid inh,TNF death inh,Mcl1-Noxa inh,MCL1 BIM primary,zVAD death inh,Bim-Mcl-1,zVAD death conf
CC(C)OC(=O)N(C)c1ccc(C(O)(C(F)(F)F)C(F)(F)F)cc1,2,-2,2,1,77*,-1,9
O=C(Nc1cnccn1)c1cccc(C(F)(F)F)c1,-16,0,9,4,2,0,·
C#CCOCCOCCOCCNc1nc(N2CCN(C(=O)[C@H](CCC(=O)O)n3cc(C(N)CC(C)C)nn3)CC2)nc(N2CCN(C(=O)[C@H](Cc3ccc(O)cc3)n3cc(C(N)CC(C)C)nn3)CC2)n1 (stereo not given in full),59*,1,32,11,0,0,·
CCN(CC)CCc1c(C)[nH]c(C(=O)OCc2ccccc2)c1C,-19,-1,16,-13,76*,7,38
NC(=S)NC(=O)/C=C/c1ccccc1,-43,19,-4,20,83*,-7,1
O=C(NNC(=O)c1ccc(NC(=O)c2ccccc2)cc1)c1ccc(F)cc1,·,·,·,-3,·,·,·
Oc1ccc(-c2csc(Nc3ncccn3)n2)cc1O,-47,22,87*,·,79*,0,60*
O=S(=O)(NCC(c1ccc2c(c1)OCO2)N1CCOCC1)c1ccc(Br)cc1 (stereo not given),·,·,·,-6,·,·,·
COc1cc(/C=N/Nc2ccccn2)ccc1O,-127,43,20,1,87*,·,75*
CCOC(=O)c1c(C)[nH]c(O)c1C=Nc1ccccc1,-36,-12,18,7,87*,0,0
Nc1ncc(Br)cc1S(=O)(=O)NCCC(=O)N1CCN(c2ncccn2)CC1,-22,18,-2,4,92*,-1,3
OCCN1CCN(C(=S)Nc2ccccc2)CC1,-44,0,8,3,1,1,·
O=[N+]([O-])c1ccc2[nH]nc(-c3ccccc3)c2c1,0,1,23,-1,33,44*,·
Cc1ccccc1-c1noc(CCC(=O)NCc2ccco2)n1,-32,0,7,4,0,·,·
CCOc1cc(/C=N/NC(=O)c2cc(C3CC3)[nH]n2)ccc1O,-26,9,14,2,91*,-3,7
Cc1nccn1CC(=O)c1ccc(O)c(O)c1,·,·,·,3,·,·,·
Cc1cc2nc(-c3ccc(NC(=O)C(C)C)cc3)oc2cc1C,73*,2,6,2,17,-1,·
CCC(SC1=NCCS1)C(=O)Nc1nnc(-c2ccccc2OC)s1 (stereo not given),-7,3,0,1,83*,-4,1
Cc1cc(C)c2c(=O)n(CC(=O)N3CCC(N4CCCCC4)CC3)sc2n1,-53,-4,46,17,0,-2,·
COc1cc(/C=C/C(=O)O)ccc1O,·,·,·,0,·,·,·
O=[N+]([O-])c1ccc(S(=O)(=O)c2cccc(C(F)(F)F)c2)nc1,·,·,·,9,·,·,·
O=C(CCl)Nc1c[nH]c(=O)[nH]c1=O,0,44,6,·,81*,3,12
Cc1ccccc1Nc1nc(N)nc(CSc2n[nH]c(N)n2)n1,-8,5,-9,8,1,·,·
O=C(c1ccco1)N1CCN(C(=O)c2ccc(COc3ccc4c(c3)CCC4)o2)CC1,4,-1,6,6,83*,-1,34
Cc1ccc(NC(=O)CSc2nnnn2-c2ccc3c(c2)OCO3)cc1C,3,5,-42,6,79*,1,74*

# Bioassay records: PubChem, several laboratories
